The structures appear in SMILES notation. Active and inactive are the calls of the source. How the source made its calls: active means hit-call score of the fitted dose curve at least 0.9, where 1 is the maximum; inactive means score below 0.9.

Conditions in all cases: mRNA level, 48 h; actives raise or lower the signal
Read-out in experiment [1]: matrix metalloproteinase-10 (MMP10), MMP10 (gene 4319)
Briefly: LTEA_HepaRG_MMP10: Life Technologies and Expression Analysis (LTEA) Assay for matrix metalloproteinase-10 (MMP10) using HepaRG (AID 2283517). Put shortly:
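In differentiated HepaRG cultures kept in 0.5% DMSO, test chemicals act for 48 h over an eight-point range with a top dose of 100 uM. Expression is then quantified by TaqMan RT-PCR against ACTB, GAPDH and POLR2A.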

Read-out in another experiment: MYC, MYC (gene 4609)
Kind of experiment: LTEA_HepaRG_MYC: Life Technologies and Expression Analysis (LTEA) Assay for MYC using HepaRG (AID 2283518). Put shortly:
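Expression changes were scored by TaqMan qRT-PCR with ACTB, GAPDH and POLR2A normalization. Cultures in serum-free induction medium received duplicate 8-point concentration series, highest 100 uM, for 48 h; DMSO (0.5%) served as baseline.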

Read-out in experiment [2]: matrix metalloproteinase-3 (MMP3), MMP3 (gene 4314)
Kind of experiment: LTEA_HepaRG_MMP3: Life Technologies and Expression Analysis (LTEA) Assay for matrix metalloproteinase-3 (MMP3) using HepaRG (AID 2283519). In outline:
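Human liver HepaRG cultures received chemicals (top concentration 100 uM, 0.5% DMSO) for 48 h in duplicate. MMP3 mRNA induction or loss was then assessed via TaqMan qRT-PCR with housekeeping-gene normalisation.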

Read-out in experiment [3]: Paternally Expressed 10 (PEG10), PEG10 (gene 23089)
Kind of experiment: LTEA_HepaRG_PEG10: Life Technologies and Expression Analysis (LTEA) Assay for Paternally Expressed 10 (PEG10) using HepaRG (AID 2283520).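 On AC50: differentiated HepaRG human liver cells in serum-free induction medium with 0.5% DMSO; PEG10 transcript by qRT-PCR normalised to ACTB GAPDH and POLR2A.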 Put shortly:
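qRT-PCR read-out: PEG10 mRNA normalised to three housekeeping genes, fitted bidirectionally against 0.5% DMSO vehicle. HepaRG cells received test chemicals for 48 h in serum-free induction medium, 8 points, top 100 uM, half-log steps.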

Read-out in experiment [4]: Nuclear factor NF-kappa-B p105 subunit (Homo sapiens) (UniProt P19838)
Briefly: LTEA_HepaRG_NFKB1: Life Technologies and Expression Analysis (LTEA) Assay for Nuclear Factor Kappa B Subunit 1 (NFKB1) using HepaRG (AID 2283521).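 On outcome: differentiated human HepaRG liver cells in serum-free induction medium; TaqMan qRT-PCR transcript normalised to ACTB GAPDH and POLR2A housekeeping genes.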 Put shortly: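 HepaRG, 48 h exposure; 8-pt half-log series from 100 uM in 0.5% DMSO; duplicates. Readout: NFKB1 mRNA by qRT-PCR (Fluidigm arrays), housekeeping-normalized. Gain/loss fit vs DMSO baseline.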

Read-out in experiment [5]: Protein phosphatase 2A (PPP2R4), PTPA (gene 5524)
Kind of experiment: LTEA_HepaRG_PPP2R4: Life Technologies and Expression Analysis (LTEA) Assay for Protein phosphatase 2A (PPP2R4) using HepaRG (AID 2283522). Put shortly:
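HepaRG, 48 h exposure, 8-pt half-log series from 100 uM, 0.5% DMSO vehicle, duplicates. Readout: PPP2R4 mRNA, Fluidigm qRT-PCR, housekeeping-normalized. Bidirectional curve fit vs DMSO baseline.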

Read-out in experiment [6]: Phosphatase and tensin (PTEN), PTEN (gene 5728)
Kind of experiment: LTEA_HepaRG_PTEN: Life Technologies and Expression Analysis (LTEA) Assay for Phosphatase and tensin (PTEN) using HepaRG (AID 2283523). In outline:
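Expression of PTEN is quantified in the human liver line HepaRG following two days of dosing (top concentration 100 uM, half-log dilutions, 0.5% DMSO). Values derive from bidirectional curve fitting relative to DMSO controls.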

Read-out in experiment [7]: solute carrier (SLC22A1), SLC22A1 (gene 6580)
Briefly: LTEA_HepaRG_SLC22A1: Life Technologies and Expression Analysis (LTEA) Assay for solute carrier (SLC22A1) using HepaRG (AID 2283524).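 On AC50: differentiated human HepaRG liver cells in serum-free induction medium; TaqMan qRT-PCR normalized to ACTB GAPDH and POLR2A housekeeping genes.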 In outline:
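Transcript induction or suppression of SLC22A1 in human HepaRG cultures is scored after 48 h chemical treatment, with DMSO (0.5%) as baseline for bidirectional fitting. Concentrations span eight half-log points topping at 100 uM.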

Read-out in experiment [8]: Pyruvate Dehydrogenase Kinase 4 (PDK4), PDK4 (gene 5166)
Kind of experiment: LTEA_HepaRG_PDK4: Life Technologies and Expression Analysis (LTEA) Assay for Pyruvate Dehydrogenase Kinase 4 (PDK4) using HepaRG (AID 2283525). Put shortly:
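Eight-point, half-log concentration series (max 100 uM, 0.5% DMSO) applied to differentiated HepaRG cells for 48 h in duplicate. Endpoint: PDK4 mRNA induction or repression by qRT-PCR against DMSO baseline.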

Read-out in experiment [9]: NAD(P)H dehydrogenase [quinone] 1 (NQO1), NQO1 (gene 1728)
Kind of experiment: LTEA_HepaRG_NQO1: Life Technologies and Expression Analysis (LTEA) Assay for NAD(P)H dehydrogenase [quinone] 1 (NQO1) using HepaRG (AID 2283526). In outline:
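qRT-PCR read-out (Fluidigm TaqMan), normalized to three housekeeping genes, after 48 h chemical exposure of HepaRG cells. Concentrations: eight points, top 100 uM, half-log steps, 0.5% DMSO vehicle. Gain or loss of signal fitted relative to DMSO.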

Read-out in experiment [10]: Nuclear factor erythroid 2-related factor 2 (Homo sapiens) (UniProt Q16236)
Briefly: LTEA_HepaRG_NFE2L2: Life Technologies and Expression Analysis (LTEA) Assay for Nuclear factor erythroid 2-related factor 2 (NFE2L2) Transcription Factor using HepaRG (AID 2283527).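 On outcome: TaqMan qRT-PCR transcript level normalised to ACTB GAPDH and POLR2A housekeeping genes.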 In outline:
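Human liver HepaRG line treated in duplicate for 48 h with an eight-point series topping at 100 uM. Gene expression of NFE2L2 by qRT-PCR, bidirectionally fitted against the vehicle control.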

Read-out in experiment [11]: succinate dehydrogenase complex iron sulfur subunit B (SDHB), SDHB (gene 6390)
Kind of experiment: LTEA_HepaRG_SDHB: Life Technologies and Expression Analysis (LTEA) Assay for succinate dehydrogenase complex iron sulfur subunit B (SDHB) using HepaRG (AID 2283528). In outline:
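Readout is SDHB transcript level by qRT-PCR, normalised to three housekeeping genes and fitted bidirectionally against 0.5% DMSO vehicle. Human HepaRG cells were treated for 48 h at up to 100 uM.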

Read-out in experiment [12]: Signal transducer and activator of transcription 3 (Homo sapiens) (UniProt P40763)
Kind of experiment: LTEA_HepaRG_STAT3: Life Technologies and Expression Analysis (LTEA) Assay for Signal transducer and activator of transcription (STAT3) using HepaRG (AID 2283529). In outline:
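In this transcriptional endpoint, HepaRG cultures receive test chemicals at up to 100 uM for 48 h, tested in duplicate. STAT3 mRNA is normalized to ACTB, GAPDH and POLR2A.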

Read-out in experiment [13]: solute carrier (SLCO1B1), SLCO1B1 (gene 10599)
Kind of experiment: LTEA_HepaRG_SLCO1B1: Life Technologies and Expression Analysis (LTEA) Assay for solute carrier (SLCO1B1) using HepaRG (AID 2283530). In outline: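 Human HepaRG cultures treated for 48 h with an eight-concentration half-log series topping at 100 uM; SLCO1B1 measured by qRT-PCR and fitted bidirectionally relative to DMSO.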

Read-out in experiment [14]: sulfotransferase 2A1 (SULT2A1), SULT2A1 (gene 6822)
Kind of experiment: LTEA_HepaRG_SULT2A1: Life Technologies and Expression Analysis (LTEA) Assay for sulfotransferase 2A1 (SULT2A1) using HepaRG (AID 2283531). Put shortly: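 Gene-expression endpoint in a human liver cell line: SULT2A1 mRNA change after 48 h chemical treatment, curves fitted in both directions relative to 0.5% DMSO vehicle. Concentrations spanned eight half-log steps from 100 uM.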

Read-out in experiment [15]: Transforming Growth Factor (TGFA), TGFA (gene 7039)
Kind of experiment: LTEA_HepaRG_TGFA: Life Technologies and Expression Analysis (LTEA) Assay for Transforming Growth Factor (TGFA) using HepaRG (AID 2283532). Put shortly:
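Gene expression of TGFA was quantified by qRT-PCR after human HepaRG cells were treated for 48 h with test chemicals (eight concentrations, highest 100 uM, 0.5% DMSO). Activity in either direction was fitted relative to DMSO.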

Read-out in experiment [16]: Transforming Growth Factor (TGFB1), TGFB1 (gene 7040)
Kind of experiment: LTEA_HepaRG_TGFB1: Life Technologies and Expression Analysis (LTEA) Assay for Transforming Growth Factor (TGFB1) Transporter using HepaRG (AID 2283533). Put shortly:
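Eight-point concentration-response (max 100 uM, half-log) in HepaRG under serum-free induction conditions, 48 h. TGFB1 mRNA by qRT-PCR, housekeeping-normalized.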

Read-out in a further experiment: TIMP1, TIMP1 (gene 7076)
Briefly: LTEA_HepaRG_TIMP1: Life Technologies and Expression Analysis (LTEA) Assay for TIMP1 using HepaRG (AID 2283534).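 On outcome: TaqMan qRT-PCR signal normalized to ACTB GAPDH and POLR2A housekeeping genes.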 Put shortly: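 TIMP1 induction or repression in HepaRG cells after 48 h chemical exposure (eight concentrations, highest 100 uM), assessed by normalized qRT-PCR with bidirectional fitting to DMSO controls.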

Read-out in experiment [17]: Tumor necrosis factor receptor 1 (TNFRSF1A), TNFRSF1A (gene 7132)
Kind of experiment: LTEA_HepaRG_TNFRSF1A: Life Technologies and Expression Analysis (LTEA) Assay for Tumor necrosis factor receptor 1 (TNFRSF1A) using HepaRG (AID 2283535). Put shortly: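 Assay uses 48 h chemical treatment of differentiated HepaRG monolayers, tested in duplicate at eight concentrations from 100 uM downward in 0.5% DMSO. mRNA is normalized to ACTB, GAPDH and POLR2A, with induction or suppression fitted relative to vehicle.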

Read-out in experiment [18]: Thyroid Hormone Responsive (THRSP), THRSP (gene 7069)
Briefly: LTEA_HepaRG_THRSP: Life Technologies and Expression Analysis (LTEA) Assay for Thyroid Hormone Responsive (THRSP) using HepaRG (AID 2283536). Put shortly: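 Cell model: human HepaRG, approx. 100,000 cells/well, 0.5% DMSO vehicle. Exposure lasts 48 h; phenobarbital 1 mM serves as induction positive control. Gene expression is measured by qRT-PCR against three endogenous control genes.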

Sequence of Nuclear factor NF-kappa-B p105 subunit (Homo sapiens) (P19838 whole entry, looked up): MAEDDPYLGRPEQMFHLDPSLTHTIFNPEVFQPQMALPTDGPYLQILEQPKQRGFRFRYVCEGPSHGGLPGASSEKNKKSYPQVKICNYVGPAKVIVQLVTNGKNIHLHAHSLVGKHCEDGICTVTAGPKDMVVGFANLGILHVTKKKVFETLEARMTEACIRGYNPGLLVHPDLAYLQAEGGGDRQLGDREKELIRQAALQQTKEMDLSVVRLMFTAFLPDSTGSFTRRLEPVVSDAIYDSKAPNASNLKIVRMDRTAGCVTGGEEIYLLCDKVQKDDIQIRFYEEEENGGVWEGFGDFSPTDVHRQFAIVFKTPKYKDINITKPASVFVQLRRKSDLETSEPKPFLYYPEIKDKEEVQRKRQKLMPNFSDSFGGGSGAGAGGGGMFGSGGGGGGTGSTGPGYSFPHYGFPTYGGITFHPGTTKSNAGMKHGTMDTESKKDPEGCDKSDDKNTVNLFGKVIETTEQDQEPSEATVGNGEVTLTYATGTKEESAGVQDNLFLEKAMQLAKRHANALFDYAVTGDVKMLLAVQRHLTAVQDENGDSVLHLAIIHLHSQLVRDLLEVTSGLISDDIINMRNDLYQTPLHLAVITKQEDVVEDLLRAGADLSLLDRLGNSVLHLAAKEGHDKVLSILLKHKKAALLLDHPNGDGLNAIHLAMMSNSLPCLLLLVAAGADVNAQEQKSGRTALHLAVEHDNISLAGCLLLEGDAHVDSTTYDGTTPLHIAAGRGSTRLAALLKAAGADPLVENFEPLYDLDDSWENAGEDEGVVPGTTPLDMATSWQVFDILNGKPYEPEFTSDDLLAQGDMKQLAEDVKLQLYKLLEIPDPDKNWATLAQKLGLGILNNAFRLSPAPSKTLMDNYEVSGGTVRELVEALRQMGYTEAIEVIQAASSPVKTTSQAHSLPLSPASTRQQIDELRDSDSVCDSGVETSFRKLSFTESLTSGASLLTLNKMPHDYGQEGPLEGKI
Sequence of Nuclear factor erythroid 2-related factor 2 (Homo sapiens) (Q16236 whole entry, looked up): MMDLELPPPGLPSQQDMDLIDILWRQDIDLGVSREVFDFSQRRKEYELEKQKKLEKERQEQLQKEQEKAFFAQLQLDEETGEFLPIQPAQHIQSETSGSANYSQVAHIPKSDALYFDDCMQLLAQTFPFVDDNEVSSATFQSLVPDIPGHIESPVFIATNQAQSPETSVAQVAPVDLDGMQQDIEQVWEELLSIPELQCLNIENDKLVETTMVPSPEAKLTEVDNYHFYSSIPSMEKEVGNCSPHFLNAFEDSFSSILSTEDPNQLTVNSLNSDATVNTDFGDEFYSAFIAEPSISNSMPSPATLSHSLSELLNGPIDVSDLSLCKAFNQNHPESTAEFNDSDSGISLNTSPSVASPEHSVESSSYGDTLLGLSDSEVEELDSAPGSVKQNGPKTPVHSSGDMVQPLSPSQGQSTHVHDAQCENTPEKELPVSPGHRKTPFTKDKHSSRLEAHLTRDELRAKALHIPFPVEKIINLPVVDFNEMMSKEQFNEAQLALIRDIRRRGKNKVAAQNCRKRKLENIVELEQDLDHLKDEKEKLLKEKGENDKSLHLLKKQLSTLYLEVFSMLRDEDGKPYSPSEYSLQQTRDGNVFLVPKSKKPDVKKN
Sequence of Signal transducer and activator of transcription 3 (Homo sapiens) (P40763 whole entry, looked up): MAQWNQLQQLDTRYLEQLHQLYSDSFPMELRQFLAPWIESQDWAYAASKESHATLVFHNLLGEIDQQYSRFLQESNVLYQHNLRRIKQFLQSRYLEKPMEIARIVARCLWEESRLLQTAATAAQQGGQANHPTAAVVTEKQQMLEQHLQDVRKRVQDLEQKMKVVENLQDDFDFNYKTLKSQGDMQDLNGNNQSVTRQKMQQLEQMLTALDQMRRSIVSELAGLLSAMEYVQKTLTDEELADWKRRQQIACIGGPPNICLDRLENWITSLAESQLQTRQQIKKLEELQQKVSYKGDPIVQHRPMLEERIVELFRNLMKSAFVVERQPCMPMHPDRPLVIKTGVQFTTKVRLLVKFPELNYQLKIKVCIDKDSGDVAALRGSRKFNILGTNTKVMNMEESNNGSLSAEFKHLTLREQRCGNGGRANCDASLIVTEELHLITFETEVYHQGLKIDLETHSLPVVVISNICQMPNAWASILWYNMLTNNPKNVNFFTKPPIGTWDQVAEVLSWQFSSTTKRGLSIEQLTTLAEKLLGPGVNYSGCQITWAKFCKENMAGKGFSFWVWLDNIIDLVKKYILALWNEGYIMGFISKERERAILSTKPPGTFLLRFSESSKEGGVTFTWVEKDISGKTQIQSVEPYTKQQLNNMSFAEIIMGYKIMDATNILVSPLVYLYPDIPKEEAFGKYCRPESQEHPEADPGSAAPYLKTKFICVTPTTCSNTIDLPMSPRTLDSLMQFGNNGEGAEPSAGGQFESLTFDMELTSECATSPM

For `CC1=C(/C=C/C(C)=C/C=C/C(C)=C/CO)C(C)(C)CCC1`, the outcome in experiment [1] was “inactive”; in the experiment with MYC, MYC (gene 4609) it was “inactive”; in experiment [3], “inactive”; in experiment [4], “inactive”; in [5], “inactive”; in [6], “inactive”. Also, the molecule was called inactive in experiment [8], in experiment [10], in [11], in [12], in experiment [13] and in experiment [15]. Besides, the outcome was “inactive” in [16]; “inactive” with TIMP1, TIMP1 (gene 7076); “inactive” in experiment [17]; “inactive” in experiment [18]. The AC50 (as a rule, the concentration at which the activity in the assay is half-maximal) in [2] is 23.1 µM (active); in experiment [7] it was 10.4 µM (active); in [9], 52.2 µM (active); in experiment [14] it was 52.2 µM (active).

As for `CC(C)c1ccc(C(=O)N=C(N)N)cc1S(C)(=O)=O`, the AC50 in [1] is 67.9 µM (active); with MYC, MYC (gene 4609), 0.343 µM (active); in experiment [2], 1.4 µM (active); in [4], 0.291 µM (active); in [5] it was 0.532 µM (active); in experiment [6] it was 0.277 µM (active). Further, the AC50 is 0.35 µM (active) in [7]; 0.362 µM (active) in experiment [8]; 0.959 µM (active) in experiment [9]; 7.8 µM (active) in experiment [10]; 0.555 µM (active) in experiment [15]; 0.403 µM (active) in experiment [16]. Also, the AC50 in [17] is 0.337 µM (active); in [18] it was 37.2 µM (active). Further, the outcome in [3] was “inactive”; in [11], “inactive”; in [12], “inactive”; in experiment [13], “inactive”; in [14], “inactive”; with TIMP1, TIMP1 (gene 7076), “inactive”.

`CCCCOC(=O)CCCCCCCCC(=O)OCCCC`: the outcome in experiment [1] is “inactive”; with MYC, MYC (gene 4609), “inactive”; in [2], “inactive”; in experiment [3] it was “inactive”; in [4], “inactive”; in experiment [5], “inactive”. In addition, the result in experiment [6], in experiment [7], in experiment [8], in [9], in [10] and in experiment [11] was inactive. For the same molecule, the outcome in experiment [12] was “inactive”; in [13] it was “inactive”; in experiment [14] it was “inactive”; in [15] it was “inactive”; in experiment [16], “inactive”; with TIMP1, TIMP1 (gene 7076), “inactive”. Moreover, the molecule was classed as inactive in experiment [17] and in experiment [18].

Consider `Oc1ccc2ccccc2c1N=Nc1ccccc1`, for which the result in experiment [1], in experiment [2], in experiment [4], in [5], in [6] and in experiment [9] was inactive. The molecule was classed as inactive in [11], in experiment [15], in experiment [16] and in experiment [17]. In addition, the AC50 with MYC, MYC (gene 4609) is 6.08 µM (active); in [3] it was 19 µM (active); in experiment [7] it was 10.5 µM (active); in experiment [8] it was 4.28 µM (active); in experiment [10], 1.5 µM (active); in experiment [12] it was 16.2 µM (active). Moreover, the AC50 in experiment [13] is 11.4 µM (active); in [14], 4.89 µM (active); with TIMP1, TIMP1 (gene 7076) it was 10.1 µM (active); in experiment [18], 2.19 µM (active).

For the origin of these results see PubChem BioAssay (EPA / NIEHS).
